Data on 40 compounds can be found in PubChem BioAssay (Tox21).

Structures are written as SMILES. Results filed as inconclusive are left out. Calls of active or inactive are those of the source. Calls come from the whole dose curve; as a rule, active = well fitted cell-killing curve with a large enough effect in the repeat runs; inconclusive = weak or mixed curves, or effect the other way; inactive = flat fitted curve, though single readings scatter.

The assay is described as follows: qHTS RealTime-Glo MT Cell Viability Assay in HepG2 cells - 40 hour (AID 1224870). Note: nearly all actives have a fitted effect of over 50% in size. The settings on record: RealTime-Glo luminescence; series mostly up to 76.8 µM. From the text: National Center for Advancing Translational Sciences [NCATS]
NIH Chemical Genomics Center [NCGC]
U.S. Environmental Protection Agency [EPA]
National Institutes of Environmental Health Sciences [NIEHS]
National Toxicology Program [NTP]
U.S. Food and Drug Administration [FDA]
Measure of cell viability is critical in the cell-base assay. Analysis of cell viability is necessary for the characterization of cell responses to cytotoxic drugs and environmental stress. A RealTime-Glo MT Cell Viability Assay to monitor cell viability in real time of continues cell culture during 40 hours of compound treatment was used to screen Tox21 10K library compounds in HepG2 cells. The RealTime-Glo MT Cell Viability Assay is a nonlytic, homogeneous, bioluminescent method to measure cell viability in real time using a simple, plate-based method. The assay involves adding NanoLuc luciferase and a cell-permeant prosubstrate to cells in culture. Viable cells reduce the proprietary prosubstrate to generate a substrate for NanoLuc luciferase. This substrate diffuses from cells into the surrounding culture medium, where it is rapidly used by the NanoLuc Enzyme to produce a luminescent signal. The signal correlates with the number of viable cells, making the assay well suited for cytotoxicity studies.
Tox21 Assay Protocol Summary:
The mixture of HepG2 cell suspension and reagents were dispensed at 600cells/6 ul/well in 1536-well tissue culture treated black solid bottom plates using a Multidrop dispenser. After the assay plates were incubated at a 37 C/5% CO2 incubator for 5 hours, 23 nL of compounds dissolved in DMSO, positive and negative controls was transferred to the assay plate by a pintool work station. The plates were incubated at 37 C for 40 hours. The luminescence intensity were measured at 0h, 8h, 16h, 24h, 32h and 40h time points using ViewLux plate reader during compound treatment.
A general note: Quantitative high-throughput screening tests each substance at several concentrations.
With `CC(C)OC(=O)Nc1cccc(Cl)c1`, the call was inactive.

Regarding `CCC[CH2][Sn]([Cl])([Cl])[Cl]`, the outcome was inactive.

For `CC(C)(C)OOC(C)(C)C`, the outcome was inactive.

For the compound `CC(C)C1(C)N=C(c2nc3ccccc3cc2C(=O)O)NC1=O` (stereo not given), the compound was classed as inactive.

On to `CCOP(OCC)OCC`, for which the outcome was inactive.

Turning to `CNC(=O)Oc1ccccc1OC(C)C`, the outcome was inactive.

In the case of `CCCCN(CCCC)SN(C)C(=O)Oc1cccc2c1OC(C)(C)C2`, the call was inactive.

With `CCCCCCCCCl`, the compound was classed as inactive.

As to `Nc1ccc(Cc2ccc(N)cc2)cc1`, the outcome was inactive.

As for `[O-][Cl+2]([O-])O`, the compound was classed as inactive.

As for `O=C(NC(=O)c1c(F)cccc1F)Nc1cc(Cl)c(OC(F)(F)C(F)C(F)(F)F)cc1Cl` (stereo not given), the compound was classed as inactive.

As to `c1ccc2c(c1)Oc1ccccc1O2`, the result was inactive.

As for `CC(NC(C)(C)C)C(=O)c1cccc(Cl)c1` (stereo not given), the result was inactive.

In the case of `Clc1ccccc1Cl`, the outcome was inactive.

For the compound `CCCC1COC(Cn2cncn2)(c2ccc(Cl)cc2Cl)O1` (stereo not given), the outcome was inactive.

In the case of `Clc1cccc(Cl)c1Cl`, the call was inactive.

On to `CN(C)CCO`, for which the compound was classed as inactive.

Take `CCNc1nc(NC(C)C)nc(SC)n1`: the result was inactive.

Take `O=C1CCCN1`: the compound was called inactive.

Take `CCc1cccc(C)c1N(C(=O)CCl)C(C)COC` (stereo not given): the compound was called inactive.

Regarding `COc1ccc2c3c1O[C@H]1[C@@H](O)C=C[C@H]4[C@@H](C2)N(C)CC[C@@]341`, the outcome was inactive.

Regarding `CC(Oc1ccc(Cl)cc1Cl)C(=O)O` (stereo not given), the outcome was inactive.

On to `Cc1ccc([N+](=O)[O-])cc1C`, for which the compound was called inactive.

As for `O=Cc1cccc(Oc2ccccc2)c1`, the outcome was inactive.

In the case of `CCCCOC(=O)c1ccccc1C(=O)OCCCC`, the result was inactive.

Regarding `C=C(C)CCl`, the outcome was inactive.

For the compound `CON(C)C(=O)Nc1ccc(Cl)c(Cl)c1`, the compound was called inactive.

In the case of `Nc1ccccc1C(=O)O`, the call was inactive.

Take `O=c1ccc(=O)[nH][nH]1`: the compound was classed as inactive.

For the compound `O=[N+]([O-])c1ccc(Oc2ccc(Cl)cc2Cl)cc1`, the result was inactive.

On to `CCC12COCN1COC2`, for which the compound was classed as inactive.

For `CC(C)(Cl)Cl`, the compound was called inactive.

`CCN(CC)c1ccccc1`: the outcome was inactive.

On to `CN(N=O)c1ccccc1`, for which the outcome was inactive.

`CCCCN(CC)C(=O)SCCC`: the result was inactive.

As for `CC(C)N1C(=O)c2ccccc2NS1(=O)=O`, the compound was called inactive.

Consider `CCCCCCCCCCCC#N`, for which the compound was classed as inactive.

Regarding `Nc1ccc(Br)cc1`, the compound was classed as inactive.

As for `CCC(C)(CC)c1cc(NC(=O)c2c(OC)cccc2OC)on1`, the outcome was inactive.

`NCCc1ccc(O)cc1`: the outcome was inactive.
